Source: PubChem BioAssay
Activity calls are given as the source filed them. Unless noted, how the calls were made is not given here.

Key:
[1] = HepG2 liver cancer cell viability effects, profiling panel, resazurin fluorescence, 24 h, PK04 Diversity Set (AID 1172); settings: higher = more signal; further: test concentration not given here
[2] = basal S. cerevisiae growth modulation, no modifier, primary screen, OD600, strain BY4716, 24 h, basal condition (AID 1173); settings: OD600, 24 h, higher = more signal, called active from +8 up or from −8 down
[3] = MM1S myeloma cell viability, profiling panel, resazurin fluorescence, basal, 24 h, PK04 Diversity Set (AID 1174); settings: higher = more signal, called active from +8 up or from −8 down;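 further: MM1S multiple myeloma cell line; test concentration not given here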
[4] = target: Dihydroorotate dehydrogenase (quinone), mitochondrial (Plasmodium falciparum (isolate 3D7)) (UniProt Q08210); test: PfDHODH enzyme inhibitors, primary screen, biochemical, C-terminal His tag, absorbance 600 nm (AID 1175); settings: DCIP absorbance 600 nm, higher = more signal, called active from +8 up or from −8 down;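 further: recombinant parasite enzyme with a five histidine tag at its C terminus; test concentration not given here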
[5] = P. aeruginosa biofilm formation inhibitors, primary screen, strain PAO1, LB-PBS medium, absorbance 600 nm (AID 1176); further: test concentration not given here; settings: P. aeruginosa PAO1 growth/biofilm, A600, 12 h; higher = more signal
[6] = S. cerevisiae RM11-1a growth modifiers, primary screen, strain RM11-1a, OD600, basal, 24 h (AID 1177); settings: OD600, 24 h, higher = more signal, called active from +8 up or from −8 down;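 further: cultures grown under basal conditions with no added stressor; test concentration not given here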
[7] = E. coli acrAB mutant growth effects, primary screen, E. coli filamentation inducers, strain DRC39, OD650, 24 h (AID 1178); settings: higher = more signal, called active from +8 up or from −8 down;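 further: growth measured as culture turbidity by optical density at 650 nm; test concentration not given here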
[8] = E. coli acrAB mutant growth effects, primary screen, E. coli filamentation inducers, strain DRC39, OD650, 48 h (AID 1179);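 further: screen aims at cell division blockers that make cells filament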; settings: E. coli DRC39 delta-acrAB growth, higher = more signal, called active from +8 up or from −8 down
[9] = RPMI8226 myeloma cell viability, profiling panel, resazurin fluorescence, basal, 24 h, PK04 Diversity Set (AID 1180); settings: higher = more signal;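 further: RPMI8826 multiple myeloma cell line at 5000 cells per well; test concentration not given here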
[10] = target: E3 ubiquitin-protein ligase XIAP (Homo sapiens) (UniProt P98170); test: XIAP binders, primary screen, biophysical, small-molecule microarray, fluorescence 635 nm (AID 1181); settings: small-molecule microarray binding, higher = more signal;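 further: score merges 667 nm emission and signal to noise over triplicate slides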
Sequence of E3 ubiquitin-protein ligase XIAP (Homo sapiens) (P98170 whole entry, looked up): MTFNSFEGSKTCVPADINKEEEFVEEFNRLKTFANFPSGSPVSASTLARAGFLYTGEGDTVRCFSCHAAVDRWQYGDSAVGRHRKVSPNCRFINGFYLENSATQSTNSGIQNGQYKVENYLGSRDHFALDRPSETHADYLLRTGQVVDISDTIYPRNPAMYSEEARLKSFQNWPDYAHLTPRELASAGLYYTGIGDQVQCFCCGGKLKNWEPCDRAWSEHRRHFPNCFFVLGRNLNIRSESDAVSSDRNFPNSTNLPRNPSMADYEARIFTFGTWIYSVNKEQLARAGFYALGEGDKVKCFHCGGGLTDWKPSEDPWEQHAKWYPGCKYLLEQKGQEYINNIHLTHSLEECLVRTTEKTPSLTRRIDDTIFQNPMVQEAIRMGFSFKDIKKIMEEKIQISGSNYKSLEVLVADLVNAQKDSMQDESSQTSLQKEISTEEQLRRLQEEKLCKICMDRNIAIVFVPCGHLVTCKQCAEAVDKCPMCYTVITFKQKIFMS

Sequence of Dihydroorotate dehydrogenase (quinone), mitochondrial (Plasmodium falciparum (isolate 3D7)) (Q08210 whole entry, looked up): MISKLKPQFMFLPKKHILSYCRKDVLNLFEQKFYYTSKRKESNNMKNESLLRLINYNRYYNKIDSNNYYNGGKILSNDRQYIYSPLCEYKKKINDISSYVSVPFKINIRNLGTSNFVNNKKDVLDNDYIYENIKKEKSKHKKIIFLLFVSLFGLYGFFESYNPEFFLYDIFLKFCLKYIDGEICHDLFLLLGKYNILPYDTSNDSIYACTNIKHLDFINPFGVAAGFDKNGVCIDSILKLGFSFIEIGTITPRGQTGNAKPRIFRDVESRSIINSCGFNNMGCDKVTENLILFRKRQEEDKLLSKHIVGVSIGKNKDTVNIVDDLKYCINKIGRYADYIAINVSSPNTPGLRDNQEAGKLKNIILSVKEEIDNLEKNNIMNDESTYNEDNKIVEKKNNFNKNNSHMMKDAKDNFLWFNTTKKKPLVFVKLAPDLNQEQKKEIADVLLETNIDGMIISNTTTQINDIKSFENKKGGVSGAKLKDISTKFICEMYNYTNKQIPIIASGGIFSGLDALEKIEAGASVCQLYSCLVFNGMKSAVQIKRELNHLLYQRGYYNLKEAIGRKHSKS

SMILES | z-score [1] | z-score [2] | z-score [3] | composite z-score [4] | z-score [5] | z-score [6] | z-score [7] | z-score [8] | z-score [9] | composite z-score [10]
O=C1[C@H]2[C@H]3[C@H](O)[C@H](O)CC(=NOC[C@@H](O)COCc4ccco4)[C@@H]3CC[C@H]2C(=O)N1C1CCCCC1 | -0.31 | 0.446 (inactive) | -0.226 (inactive) | -0.308 (inactive) | 0.0457 (inactive) | 0.153 (inactive) | 0.326 (inactive) | 0.132 (inactive) | -0.415 | -0.28
CCOC(=O)[C@H](CC(C)C)NC(=O)CCC1CC(OC(=O)NCCc2ccc(F)cc2)CC2(CCCC(COC(=O)NCc3cccc4ccccc34)O2)O1 (stereo not given in full) | 0.682 | -1.9 (inactive) | 1.28 (inactive) | 0.0103 (inactive) | 0.168 (inactive) | -0.186 (inactive) | 0.424 (inactive) | -0.435 (inactive) | 1.3 | -0.0939
O=C(NN=C1C[C@@H](O)[C@@H](O)[C@@H]2[C@@H]3C(=O)N(c4ccc(F)cc4F)C(=O)[C@@H]3CC[C@H]12)OCc1ccccc1 | 2.08 | -0.814 (inactive) | 1.23 (inactive) | -0.25 (inactive) | -0.258 (inactive) | -1.35 (inactive) | 0.574 (inactive) | 0.573 (inactive) | 0.86 | -0.152
CC(C)CON=C1[C@H]2CCn3c(=O)n(C)c(=O)n3[C@H]2[C@H](O)[C@@H]2O[C@H]12 | -0.423 | 0.0789 (inactive) | 0.0226 (inactive) | -0.764 (inactive) | -0.425 (inactive) | -0.353 (inactive) | -0.0374 (inactive) | -0.0718 (inactive) | -0.347 | -0.117
COc1cccc([C@H](O)Cn2cc(-c3ccc(CON=C(C)C)cc3)nn2)c1 | -0.262 | -0.377 (inactive) | -0.307 (inactive) | -0.217 (inactive) | 0.475 (inactive) | -0.47 (inactive) | 0.419 (inactive) | 0.291 (inactive) | -0.0501 | -0.167
CN1CCc2nc(-c3ccccc3)c(-c3ccccc3)cc2C1 | 0.713 | 0.0367 (inactive) | 0.476 (inactive) | -0.191 (inactive) | -0.364 (inactive) | 0.298 (inactive) | 0.38 (inactive) | 0.105 (inactive) | 0.639 | 0.0024
CC(=O)OC[C@H]1O[C@H](CC=NO[C@H](C)c2cn([C@@H]3COC[C@H]3O)nn2)C=C[C@@H]1OC(C)=O | -0.648 | -0.199 (inactive) | 0.134 (inactive) | -1.64 (inactive) | 0.441 (inactive) | -1.9 (inactive) | -0.716 (inactive) | -0.743 (inactive) | 0.0142 | -0.0447
CCOC(=O)CCN1C(=O)[C@H]2[C@H]3[C@H](O)[C@H](O)CC(=NOCC=C(C)CCC=C(C)C)[C@H]3CC[C@H]2C1=O | -0.51 | 0.398 (inactive) | -0.524 (inactive) | -0.0222 (inactive) | 0.128 (inactive) | 0.0725 (inactive) | 0.614 (inactive) | 0.846 (inactive) | -0.764 | 0.0223
CCOC(=O)[C@H](Cc1ccccc1)NC(=O)CCC1CC(OC(=O)NCc2ccc3c(c2)OCO3)CC2(CCCC(COC(=O)NCCOc3ccccc3)O2)O1 (stereo not given in full) | 0.425 | -1.24 (inactive) | 0.975 (inactive) | -1.76 (inactive) | -0.102 (inactive) | 0.0995 (inactive) | 0.662 (inactive) | 0.181 (inactive) | 0.579 | -0.0832
C#CCCCON=C1[C@H]2CCn3c(=O)n(Cc4cc5c(cc4Cl)OCO5)c(=O)n3[C@H]2[C@H](O)[C@@H]2O[C@H]12 | -0.242 | 0.606 (inactive) | -0.16 (inactive) | 0.605 (inactive) | -0.106 (inactive) | 0.432 (inactive) | 0.313 (inactive) | -0.506 (inactive) | 0.0334 | -0.168
CC1(C)O[C@H]2OC([C@H](O)CON3C(=O)c4ccccc4C3=O)[C@H](O)[C@H]2O1 (stereo not given in full) | 0.109 | 0.457 (inactive) | -0.409 (inactive) | -0.559 (inactive) | -0.151 (inactive) | -0.854 (inactive) | 0.345 (inactive) | 0.209 (inactive) | 0.0738 | -0.261
COCC#Cc1ccc([C@@H]2N[C@H](C(=O)O)CC[C@H]2C)cc1 | -0.041 | -1.71 (inactive) | 0.525 (inactive) | -1.53 (inactive) | 0.143 (inactive) | -2.45 (inactive) | 0.966 (inactive) | -0.94 (inactive) | -0.293 | -0.416
CCOC(=O)[C@H](Cc1ccccc1)NC(=O)CCC1CC(OC(=O)NCc2cccc3ccccc23)CC2(CCCC(COC(=O)NCCc3ccc(Cl)cc3)O2)O1 (stereo not given in full) | 0.723 | -1.24 (inactive) | 0.768 (inactive) | -0.617 (inactive) | 0.32 (inactive) | -0.424 (inactive) | -0.178 (inactive) | -0.907 (inactive) | 1.45 | 0.165
CC[C@@H](c1ccccc1)n1c(=O)n2n(c1=O)[C@H]1[C@H](O)[C@@H]3O[C@@H]3C(=NOCc3ccccc3)[C@H]1CC2 | -1.67 | -1.04 (inactive) | -2.51 (inactive) | 0.149 (inactive) | -0.0819 (inactive) | -0.15 (inactive) | -0.527 (inactive) | -0.95 (inactive) | -2.34 | -0.0062
